In PubChem BioAssay (NCATS):
Values without a mark were called inactive. For some of these results: Entries with a potency or affinity are not part of this list. Active and inactive are the calls of the source. No rule for the calls is given here.

Experiments:
[1] = Ebola virus entry assay, green fluorescence channel
[2] = Ebola virus entry assay, blue channel fluorescence
[3] = Ebola virus entry assay, ratio channel
[4] = Ebola virus entry assay, reporter ratio channel; Channel type: primary
For efficacy in this document: 0% is about no effect.

Row | SMILES | efficacy [1] [%] | outcome [2] | outcome [3] | AC50 [4] | AC50 [2] | AC50 [3] | outcome [4]
1 | O=C1OC2(c3ccccc31)c1cc(I)c(O)c(I)c1Oc1c2cc(I)c(O)c1I | 162 | inactive | inactive | 39.8 µM (active) | – | – | –
2 | Cc1cccc(N(C)C(=S)Oc2ccc3c(c2)CCC3)c1 | 64.2 | – | inactive | 39.8 µM (active) | 39.8 µM (active) | – | –
3 | CN(C)CCn1nnnc1SCC1=C(C(=O)O)N2C(=O)[C@@H](NC(=O)Cc3csc(N)n3)[C@H]2SC1 | 40.8 | – | – | 28.2 µM (active) | 17.8 µM (active) | 28.2 µM (active) | –
4 | CC[n+]1c(-c2ccccc2)c2cc(N)ccc2c2ccc(N)cc21 | 67.8 | – | – | 14.1 µM (active) | 28.2 µM (active) | 14.1 µM (active) | –
5 | CN1CCC(=C2c3ccccc3CC(=O)c3sccc32)CC1 | 93.4 | – | – | 28.2 µM (active) | 31.6 µM (active) | 28.2 µM (active) | –
6 | CN(C)CCN(Cc1ccc(Cl)cc1)c1ccccn1 | 58.3 | – | – | 14.1 µM (active) | 17.8 µM (active) | 14.1 µM (active) | –
7 | CN(C(=O)CN(CCO)CC(=O)N(C)C(C)(C)Cc1ccccc1)C(C)(C)Cc1ccccc1 | 43.4 | – | – | 5.62 µM (active) | 7.94 µM (active) | 5.62 µM (active) | –
8 | CCCCCCCCCCCCCCCCCCNC(=O)OC1CCN(C(=O)OC[C@H](COC(=O)N(Cc2cccc[n+]2CC)C(=O)c2ccccc2OC)OC)CC1 | -117 | – | inactive | – | 39.8 µM (active) | – | inactive
9 | c1ccc(C(O[C@H]2CCCN(CCc3ccc4c(c3)OCO4)C2)c2ccccc2)cc1 | 57.8 | – | – | 25.1 µM (active) | 28.2 µM (active) | 25.1 µM (active) | –
10 | COc1cc(N)c(Cl)cc1C(=O)NC1CCN(CCCOc2ccc(F)cc2)CC1OC (configuration not stated) | 45 | – | – | 15.8 µM (active) | 25.1 µM (active) | 15.8 µM (active) | –
11 | CN(C)CCCN1c2ccccc2Sc2ccc(C(F)(F)F)cc21 | -67.9 | – | – | 2.82 µM (active) | 3.16 µM (active) | 2.82 µM (active) | –
12 | CCC(C(=O)OCCN1CCOC(c2ccccc2)C1C)c1ccccc1 (configuration not stated) | 88.5 | – | – | 28.2 µM (active) | 22.4 µM (active) | 28.2 µM (active) | –
13 | CCCCOc1ccc(OCCCN2CCOCC2)cc1 | 94.1 | – | – | 22.4 µM (active) | 25.1 µM (active) | 22.4 µM (active) | –
14 | CCCCNc1c(C(=O)OCC)c(C)nc2c1cnn2CC | -35 | – | – | 22.4 µM (active) | 25.1 µM (active) | 22.4 µM (active) | –
15 | CCCCCCOC(=O)NC(=N)c1ccc(NCc2nc3cc(C(=O)N(CCC(=O)OCC)c4ccccn4)ccc3n2C)cc1 | 128 | – | – | 3.16 µM (active) | 3.55 µM (active) | 3.16 µM (active) | –
16 | Cc1ccc2c(Br)cc(Br)c(O)c2n1 | 99.5 | – | – | 39.8 µM (active) | 35.5 µM (active) | 39.8 µM (active) | –
17 | CCOC(=O)N1CCC(Nc2ccc(Cl)cc2N)CC1 | 119 | – | inactive | 39.8 µM (active) | 39.8 µM (active) | – | –
18 | COc1cc(C(=O)OCCCN2CCCN(CCCOC(=O)c3cc(OC)c(OC)c(OC)c3)CC2)cc(OC)c1OC | 89.6 | – | – | 12.6 µM (active) | 17.8 µM (active) | 12.6 µM (active) | –
19 | N#C/C(=C1/SC[C@@H](c2ccc(Cl)cc2Cl)S1)n1ccnc1 | 68.3 | – | inactive | 39.8 µM (active) | 39.8 µM (active) | – | –
20 | Cc1cc(C2CCCCC2)n(O)c(=O)c1 | 53.2 | – | inactive | 39.8 µM (active) | 39.8 µM (active) | – | –
21 | CN(C)c1ccc(C(=C2C=CC(=[N+](C)C)C=C2)c2ccc(N(C)C)cc2)cc1 | -158 | – | – | 3.55 µM (active) | 5.01 µM (active) | 3.55 µM (active) | –
22 | Nc1ccc2cc3ccc(N)cc3nc2c1 | 154 | – | – | 39.8 µM (active) | 39.8 µM (active) | 39.8 µM (active) | –
23 | CN(C)[C@@H]1C(=O)C(C(=O)NCN2CCCC2)=C(O)[C@@]2(O)C(=O)C3=C(O)c4c(O)cccc4[C@@](C)(O)C3C[C@@H]12 (some centres not stated) | 145 | – | – | 11.2 µM (active) | 11.2 µM (active) | 11.2 µM (active) | –
24 | CCCCC[C@H](O)C=C[C@H]1[C@H](O)CC(=O)[C@H]1CC=CCCCC(=O)O | 75.7 | – | – | 7.08 µM (active) | 8.91 µM (active) | 7.08 µM (active) | –
25 | CCN(CC)CCOc1ccc(Cc2ccccc2)cc1 | 70.7 | – | – | 3.55 µM (active) | 7.94 µM (active) | 3.55 µM (active) | –
26 | Cc1oc(-c2ccccc2)nc1CCC(=O)c1ccc(CC2SC(=O)NC2=O)cc1 (configuration not stated) | 43.2 | inactive | inactive | – | – | – | inactive
27 | O=C1NCCN1CCN1CCC(c2cn(-c3ccc(F)cc3)c3ccc(Cl)cc23)CC1 | -279 | – | – | 1 µM (active) | 0.891 µM (active) | 1 µM (active) | –
28 | Nc1c2ccccc2nc2ccccc12 | 59 | inactive | inactive | – | – | – | inactive
